AmpC no deterg = AmpC beta-lactamase inhibition without detergent. P00811. AmpC nitrocefin hydrolysis, absorbance 480 nm, 0.0001% Triton. Potency, µM (titrated, usually from 57.1 µM), without a hit: at the top dose activity change, negative = inhibition, actives largely listed as inhibitors. hit rate 0.52% among 330,000. AID 485341;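 further: plate controls were no compound for no effect and no enzyme for full effect; nearly all actives have a fitted effect of over 20% in size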
Target sequence (P00811 whole entry, looked up): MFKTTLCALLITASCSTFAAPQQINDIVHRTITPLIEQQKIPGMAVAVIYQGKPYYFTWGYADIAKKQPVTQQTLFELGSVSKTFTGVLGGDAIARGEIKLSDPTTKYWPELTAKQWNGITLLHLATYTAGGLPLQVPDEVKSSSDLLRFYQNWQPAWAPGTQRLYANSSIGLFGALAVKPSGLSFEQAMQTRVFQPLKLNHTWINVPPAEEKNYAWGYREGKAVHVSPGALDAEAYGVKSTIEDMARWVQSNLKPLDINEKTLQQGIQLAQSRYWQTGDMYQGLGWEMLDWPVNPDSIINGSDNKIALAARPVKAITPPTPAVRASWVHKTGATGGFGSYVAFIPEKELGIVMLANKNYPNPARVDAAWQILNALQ
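AmpC (5.3 nM in the dispensed reagent) in 20 mM phosphate pH 7.0 with 0.01% (detergent screen) or 0.0001% Triton X-100 was preincubated with compounds for 15 min at room temperature. Nitrocefin was then added from an 800 uM solution, and hydrolysis was followed at 480 nm.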
SARS PLpro yeast = SARS-CoV PLP inhibition in yeast | S. cerevisiae expressing SARS-CoV PLpro, growth rescue | Potency, µM (series often up to 32.9 µM), inactives show top-dose activity, positive = growth rescue, hits mostly activators | hit rate 0.19% among 330,000; calls by dose curve; further: 0% is about no effect; nearly all actives have a fitted effect of over 55% in size
AmpC inh detg = AmpC beta-lactamase inhibition with detergent present; Potency, µM (titrated, usually from 114 µM), for inactives: at the highest dose activity change, negative = inhibition, actives largely listed as inhibitors; P00811; hit rate 0.041% among 370,000; AID 485294; AmpC hydrolysis of nitrocefin, absorbance 480 nm, 0.01% Triton;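 further: 0% = no-compound wells and -100% = no-enzyme wells; nearly all actives have a fitted effect of over 25% in size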
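20 mM phosphate pH 7.0 + 0.01% (detergent screen) or 0.0001% Triton X-100; 5.3 nM AmpC reagent; cpd preinc 15 min RT; nitrocefin (800 uM stock) to start; A480 q20 s × 4 min; Activity was normalised to no-enzyme and no-compound control wells.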
VACV Venus inh = inhibitors of vaccinia virus (Venus reporter); hit rate 0.46% among 330,000; Vaccinia virus Venus reporter expression, fluorescence; Potency, µM (titrated, usually from 36.5 µM), without a hit: at the highest dose activity change, negative = inhibition, actives largely listed as inhibitors; calls by dose curve; tested in A549 cells; further: on the % scale 0 is the no-effect control and ±100 the full control effect; nearly all actives have a fitted effect of over 30% in size
VACV mCherry inh = vaccinia inhibition (mCherry reporter); Vaccinia virus mCherry reporter infection, fluorescence; Potency, µM (highest dose often 36.5 µM), for inactives: at the highest dose activity change, negative = inhibition, hits mostly inhibitors; hit rate 0.63% among 310,000; calls by dose curve; tested in A549 cells; further: on the % scale 0 is the no-effect control and ±100 the full control effect; nearly all actives have a fitted effect of over 35% in size
* = called active by the depositor; i = inactive; ? = inconclusive; . = no result shown; [ ] = another dose, or the depositor's remark. Shown are actives, neighbours in structure and some others; about 1.3% of the full set was active somewhere. Unless noted, the call rests on the fitted dose curve; in most records, active means well fitted curve in the direction sought with a large enough effect; inconclusive means small, poorly fitted or top-dose-only effect, or another doubt; inactive means no such curve, though single readings can be large; an effect the other way counts as inactive or inconclusive. Potency means the concentration at half of the fitted maximal effect.

SMILES	AmpC no deterg	SARS PLpro yeast	AmpC inh detg	VACV Venus inh	VACV mCherry inh
O=C(NCC1CCCO1)C1CCN(C(=O)c2ccc(Br)cc2)CC1 (configuration not stated)	4µM*	2%	-1%	1%	i
Cc1ccccc1C1NC(c2ccccc2C)C([N+](=O)[O-])C(C)(C)C1[N+](=O)[O-] (configuration not stated)	-1%	0%	-2%	-10%	?
COc1ccc(N2C(=O)CC(Cc3ccccc3)C2=O)cc1 (configuration not stated)	-22%	1%	?	.	.
O=C(O)CCCCCNS(=O)(=O)c1cccc2c1C(=O)c1ccccc1C2=O	1%	-1%	-22%	5µM*	4.5µM*
Cc1ccnn1CC(=O)N1CCOc2c(cc(-c3ncc(C(F)(F)F)cc3Cl)cc2OCC2CCCO2)C1 (configuration not stated)	.	.	.	-4%	-7%
CCN1C(=O)C(=O)c2cc(C)ccc21	-21%	11µM*	.	6%	-3%
Cc1ccc(NC(=O)NC(=S)NC(=O)c2ccccc2)cc1	-49%	-5%	-5%	7.1µM*	?
O=C(Cn1nnc(-c2ccccc2)n1)Nc1cccc(S(=O)(=O)N2CCOCC2)c1	18µM*	1%	0%	-12%	-8%
CC1=NNC(=O)/C1=C\c1cn(-c2ccccc2)nc1-c1ccc(F)cc1	-22%	-5%	2%	10µM*	10µM*
CN(C)C(=O)CN(c1ccc(F)c(Cl)c1)S(C)(=O)=O	-4%	13%	-2%	-15%	-17%
C#CCN(C[C@@H]1[C@@H](OC(=O)NCc2ccco2)[C@@H](OC(=O)NCc2ccco2)Cn2c(=O)ccc(=O)n21)S(=O)(=O)c1ccc(C)cc1	.	.	.	7.9µM*	?
O=C(OCc1cc(=O)n2c(n1)sc1ccccc12)c1cccc(O)c1	-38%	-20%	-2%	-5%	-8%
COc1ccc(NC(=O)c2c(NC(=O)c3ccncc3)sc3c2CCC(C(C)(C)C)C3)cc1 (configuration not stated)	.	.	2%	?	10µM*
Cn1c(O)c(/C=N/NC(=O)c2cc3ccccc3cc2O)c2ccccc21	-35%	13%	-7%	?	7.9µM*
CCC1=NN2C(=N)/C(=C\c3cccn3-c3ccc(C)c(C)c3)C(=O)N=C2S1	-51%	-1%	?	-19%	i
O=C(NCc1cccc(C(F)(F)F)c1)c1ccc2nc([C@H]3C[C@H](O)[C@@H](CO)O3)[nH]c2c1	.	.	.	-2%	i
COc1ccc(C)cc1NC(=O)CSc1ccc(-c2ccccn2)nn1	-1%	-16%	-8%	?	16µM*
COc1cccc(C2CC(c3ccc(F)cc3)Nc3nc(N)nn32)c1 (configuration not stated)	40µM*	1%	-12%	.	.
C[C@@H]1O[C@@H](O[C@H]2C[C@@H](O)[C@]3(CO)[C@@H]4C(CC[C@]3(O)C2)[C@@]2(O)CC[C@H](C3=CC(=O)OC3)[C@@]2(C)C[C@H]4O)[C@H](O)[C@H](O)[C@H]1O (some centres not stated)	.	.	.	-9%	-11%
CC(=O)c1cccc(NC(=O)c2cc3nc(-c4ccc(Br)cc4)cc(C(F)(F)F)n3n2)c1	.	.	5%	?	13µM*
Cc1nc2c(c(SCC(=O)Nc3ccccc3C(F)(F)F)n1)CCC2	.	.	8%	-14%	-10%
COC(=O)CSc1ncnc2c1sc1nc(-c3ccco3)c3c(c12)CC(C)(C)OC3	-30%	-1%	?	.	.
CCOC(=O)C(C(C)=O)C(c1ccc(OC)cc1)C(C(C)=O)C(=O)OCC (configuration not stated)	-1%	-10%	-6%	-11%	.
CN1CCN(C(c2ccc(C(F)(F)F)cc2)c2ccc3cccnc3c2O)CC1 (configuration not stated)	-1%	-15%	0%	-18%	?
O=C(NC1=C(Nc2ccc(Cl)cc2)C(=O)c2ccccc2C1=O)c1ccccc1	-29%	10%	1%	?	28µM*
SMILES	AmpC no deterg	SARS PLpro yeast	AmpC inh detg	VACV Venus inh	VACV mCherry inh
COc1cccc(Cn2nnc(C(=O)NCc3ccc4c(c3)OCO4)c2N)c1	35µM*	3%	1%	-3%	-6%
Cc1cc(C)cc(CC(Cc2nc3ccccc3[nH]2)c2nc3ccccc3[nH]2)c1 (configuration not stated)	-15%	8%	?	14µM*	-14%[1.46 µM]
Cc1onc(-c2ccccc2)c1C(=O)NNC(=O)c1ccccc1Br	-49%	2%	-6%	.	.
O=S(=O)(NCCSc1nnnn1-c1ccccc1)c1ccc(F)cc1	.	.	1%	-8%	-7%
CN1CCN(c2ccc(NC(=O)COc3cccc4ccccc34)cc2)CC1	68%	-6%	-8%	4%	?
O=Cc1ccc2ccc3cccnc3c2n1	-7%	-4%	-4%	5%	-2%
COc1ccc2ccccc2c1/C=N/N1C(=O)CSC1=S	16µM*	-2%	-7%	30%	i
CCCCC(CC)COP(=O)(OCC(CC)CCCC)OCC(CC)CCCC (configuration not stated)	-18%	-6%	1%	?	2.5µM*
COc1ccc(NC(=O)Cc2c[nH]c3ccccc23)cc1S(=O)(=O)N1CCOCC1	-23%	3%	-2%	-5%	i
CCOC(=O)C1CCN(C(=O)c2ccc(-n3ccc4ccccc43)s2)CC1	.	.	2%	-10%	-2%
O=C(Nc1ccc(OCC(F)(F)C(F)F)c(C(F)(F)F)c1)c1ccccc1O	-35%	-38%	-5%	10µM*	?
O=C(O)CCC(=O)Nc1nnc(C(F)(F)F)s1	-15%	12%	-3%	?	.
FC(F)(F)c1cccc(Nc2nc3nonc3nc2Nc2ccc(Cl)cc2)c1	.	.	15%	1.8µM*	2µM*
Cc1cc(C)c(S(=O)(=O)c2ccccc2C)c(SCC(C)C)n1	0.25µM*	-8%	0%	?	.
Cc1ccccc1C1(CC(=O)N2CC3CC4CC(C3)CC2C4)CC(=O)N(Cc2cccnc2)C1=O (configuration not stated)	.	.	.	-10%	-19%
CCOC(=O)N1CCN(c2nc(CN3CCCCC3CCO)nc3c(C)cccc23)CC1 (configuration not stated)	.	.	.	-12%	i
N/C(=N\OC(=O)c1ccc([N+](=O)[O-])cc1Cl)c1ccccn1	-7%	-5%	-14%	?	2.8µM*
Cn1c(/C(C#N)=C/c2ccc(-c3ccc(S(N)(=O)=O)cc3)o2)nc2ccccc21	20µM*	-9%	-17%	.	.
Cc1cccnc1-c1cccc2c1OC(CNC(=O)/C=C/c1cccs1)C2 (configuration not stated)	.	.	.	4%	-6%
CCOC(=O)c1ccc(NC(=O)Cn2nnc(-c3ccccc3F)n2)cc1	35µM*	9%	-2%	-10%	-14%
CC(=O)c1cccc(Nc2nc(-c3ccccc3)cs2)c1	-43%	-1%	1%	?	-30%
